# Data from PubChem BioAssay (Tox21).
# Several values for one entry are separate records, joined by “and”; a condition that tells them apart may be missing. Identical values can stand only once. Inconclusive results are not listed. Activity calls are given as the source filed them. The call rests on the fitted dose curve; in most records, active means well fitted activation curve with a large enough effect in the repeat runs; inconclusive means weak or mixed curves; inactive means flat fitted curve, though single readings scatter.
# Assay: A CellTox Green Cytotoxicity Assay to monitor cytotoxicity in HepG2 cells - 32 hour (AID 1224883); further: nearly all actives have a fitted effect of over 50% in size
# Conditions: CellTox Green fluorescence; series mostly up to 76.8 µM; cytotoxicity increase: at the top concentration
# From the text: National Center for Advancing Translational Sciences [NCATS]
# NIH Chemical Genomics Center [NCGC]
# U.S. Environmental Protection Agency [EPA]
# National Institutes of Environmental Health Sciences [NIEHS]
# National Toxicology Program [NTP]
# Cell-based models are critical for drug discovery. Determining the natural cytotoxic effects resulting from test compounds is an essential research activity. A CellTox Green Cytotoxicity Assay to monitor cytotoxicity in real time of continues cell culture during 40 hours of the compound treatment was used to screen Tox21 10K library compounds in HepG2 cells. CellTox Green Cytotoxicity Assay is a nonlytic, homogeneous, biofluorescent method to measure cytotoxicity in cell culture after experimental manipulation. The assay system uses a proprietary asymmetric cyanine dye that is excluded from viable cells but preferentially stains the dead cell's DNA. […] Viable cells produce no appreciable increases in fluorescence. Therefore, the fluorescence signal produced by the binding interaction with dead cell DNA is proportional to cytotoxicity.
# The mixture of HepG2 cell suspension and reagents were dispensed at 600cells/6 ul/well in 1536-well tissue culture treated black solid bottom plates using a Multidrop dispenser. After the assay plates were incubated at a 37 C/5% CO2 incubator for 5 hours, 23 nL of compounds dissolved in DMSO, positive and negative controls was transferred to the assay plate by a pintool work station. The plates were incubated at 37 C for 40 hours. The fluorescence intensity were measured at 0h, 8h, 16h, 24h, 32h and 40h time points using ViewLux plate reader during compound treatment.
# On the % scale 0 is the no-effect control and ±100 the full control effect; potency means the concentration at half of the fitted maximal effect.
SMILES,cytotoxicity increase,Potency
CC(CCc1ccc2c(c1)OCO2)NN (stereo not given),-0.252% [at 35.3 µM] (inactive),–
CC(=O)Oc1ccc(C(=C2CCCCC2)c2ccc(OC(C)=O)cc2)cc1,-15.7% [at 35.3 µM] (inactive),–
Cc1ccnc2ccccc12,12.4% (inactive),–
CCc1nn(CCCN2CCN(c3cccc(Cl)c3)CC2)c(=O)n1CCOc1ccccc1,5.58% [at 35.3 µM] (inactive),–
CC(=O)CC(c1ccc([N+](=O)[O-])cc1)c1c(O)c2ccccc2oc1=O (stereo not given),-1.3% [at 35.3 µM] (inactive),–
CC(C)(C)C(=O)O,1.37% (inactive),–
CC(C)CCCCCOC(=O)CCCCC(=O)OCCCCCC(C)C,-1.98% (inactive),–
Oc1ccc(Nc2ccccc2)cc1,1.77% (inactive),–
COC(=O)c1cc(Cl)ccc1NS(=O)(=O)C(F)(F)F,0.497% [at 35.3 µM] (inactive),–
O=C(O)C(Cc1cc(I)c(O)c(I)c1)c1ccccc1 (stereo not given),0.546% [at 35.3 µM] (inactive),–
C=CC(=C)CCCC(C)(C)OC(C)=O,-9.73% (inactive),–
CCn1nc(C)c2c1C(=O)NCC(c1ccc(O)cc1)=N2,3.82% (inactive),–
CNCCCC1c2ccccc2C=Cc2ccccc21,–,23.9 µM (active)
CN1CCN(c2c(F)cc3c(=O)c(C(=O)O)cn4c3c2OCN4C)CC1,-4.96% [at 15.8 µM] (inactive),–
C/C(=N/NC(=O)c1ccncc1)C(=O)O,27.6% [at 35.3 µM] (inactive),–
COCc1c(C(C)C)nc(C(C)C)c(/C=C/[C@@H](O)C[C@@H](O)CC(=O)O)c1-c1ccc(F)cc1,–,338 nM (active) and 4.84 µM (active)
CO[C@@]12[C@H](COC(N)=O)C3=C(C(=O)C(C)=C(N)C3=O)N1C[C@@H]1N[C@@H]12,–,8.49 µM (active)
CC[C@@H]([C@H](C)O)n1ncn(-c2ccc(N3CCN(c4ccc(OC[C@@H]5CO[C@@](Cn6cncn6)(c6ccc(F)cc6F)C5)cc4)CC3)cc2)c1=O,20.2% [at 35.3 µM] (inactive),–
CN1Cc2cc(C(=O)N3CCC(C4CCNCC4)CC3)ccc2N[C@@H](CC(=O)O)C1=O,-10.9% [at 35.3 µM] (inactive),–
CN1CCN(CCCN2c3ccccc3Sc3ccc(S(=O)(=O)N(C)C)cc32)CC1,–,26.8 µM (active)

SMILES,cytotoxicity increase,Potency
Nc1nc(Cl)nc2c1ncn2[C@@H]1O[C@H](CO)[C@@H](O)[C@@H]1F,-13.8% [at 35.3 µM] (inactive),–
O=C(C(=O)c1ccccc1)c1ccccc1,-7.94% (inactive),–
CO[C@H]1O[C@H](CO)[C@@H](O)[C@H](O)[C@H]1O,1.35% (inactive),–
C1COCO1,1.18% (inactive),–
CC1=NN(c2ccc(C(=O)O)cc2)C(=O)C1,-10.8% (inactive),–
CCCCC(=O)O[C@]1(C(=O)CO)CC[C@H]2[C@@H]3CCC4=CC(=O)CC[C@]4(C)[C@H]3[C@@H](O)C[C@@]21C,-8.81% [at 35.3 µM] (inactive),–
CCCCCCCC/C=C\CCCCCCCC(=O)OC,-3.34% (inactive),–
NCC1CCCC(CN)C1 (stereo not given),0.331% (inactive),–
ON(Cc1ccccc1)Cc1ccccc1,12% (inactive),–
NC(=O)N(O)[C@@H]1C=C[C@H](Oc2cccc(Oc3ccc(F)cc3)c2)C1,–,38.9 µM (active)
OCC1CC=CCC1 (stereo not given),-13.4% (inactive),–
Nc1ccc(S(=O)(=O)O)c(N)c1,9.59% (inactive),–
CCOC(=O)N1CCC(n2c(=O)[nH]c3cc(Cl)ccc32)CC1,-1.74% [at 35.3 µM] (inactive),–
C/C=C/C=C/CCCCCCCO,16.6% (inactive),–
CCC1(C)CC(=O)NC1=O (stereo not given),-16.2% [at 35.3 µM] (inactive),–
C=CC(C)(C)CC(=O)OC,-0.337% (inactive),–
CC(COc1ccc(C(C)(C)C)cc1)OS(=O)OCCCl (stereo not given),-2.51% (inactive),–
CC1CC(=O)NN=C1c1ccc(NCC(C)(C)NCC(O)COc2cc(Cl)ccc2C#N)cc1 (stereo not given),-2.75% [at 35.3 µM] (inactive),–
C/C=C(\C)C(=O)OCCC(C)CCC=C(C)C (stereo not given),0.178% (inactive),–
Cc1ccccc1N1C(=O)c2cc(S(N)(=O)=O)c(Cl)cc2NC1C (stereo not given),-7.18% [at 35.3 µM] (inactive),–
